Laboratory results: PubChem BioAssay AID463173 (ICCB-Longwood Screening Facility, Harvard Medical School, 2010)
Among all 52,000 compounds or so, about 4,300 (8.3%) were called active. This excerpt belongs to a sample that is enriched for actives. Unmarked numbers belong to inactive results. Cut-off read from the data, not from the text of the source: active = survival mostly below about 52% (no sharp cut-off); inactive = mostly above about 56%.

Each compound was assayed on DeltatarO mutant (assay: S. aureus survival, RN4220 and DeltatarO strains – OD600, teichoic acid synthesis inhibitors, primary screen (AID 463173)). Settings: S. aureus RN4220 wild type/DeltatarO growth, OD600, 18 h, stronger effect = lower value, screened at 18.75 µg/mL (by protocol).
For `CCOc1ccccc1NS(=O)(=O)c1ccc(N2CCCCS2(=O)=O)cc1`, the survival was 97%.
Compound `CCC(=O)N1CCc2cc(S(=O)(=O)NCCC(=O)NC(C)c3ccccc3)ccc21` (stereo not given) has a survival of 85%.
With `O=C1CCN(Cc2ccccc2)C(=S)N1` the survival was 49% (active).
In the case of `CCOc1ccccc1C(=O)Nc1ccc(S(=O)(=O)Nc2ncccn2)cc1`, the survival was 76%.
In the case of `CCOc1ccc(NC(=O)CSc2ncc3c(n2)-c2cc(Cl)ccc2N(C)S3(=O)=O)cc1`, the survival was 0% (active).
With `CC(C(=O)O)N1CCCC1` (stereo not given) the survival was 94%.
In the case of `CCOc1ccc(-c2nonc2NC(=O)c2oc3c(C)c(C)ccc3c2C)cc1OCC`, the survival was 34% (active).
`CCOC(=O)c1cc2c(=O)n3ccccc3nc2n(CC2CCCO2)c1=NC(=O)c1cccc(C(F)(F)F)c1` (stereo not given) gave a survival of 97%.
In the case of `COc1ccccc1CNC(=O)c1cc(S(=O)(=O)N2CCCC(C)C2)cn1C` (stereo not given), the survival was 93%.
For `O=C(NCCc1ccccc1)c1cnc2sc(N3CCOCC3)nn2c1=O`, the survival was 100%.
For `Cn1c(=O)c2c(-c3ccccc3)n3c(c2n(C)c1=O)C(c1ccccc1[N+](=O)[O-])Nc1ccccc1-3` (stereo not given), the survival was 79%.
`Cc1oc2cc3oc(=O)c(CCC(=O)NCCc4ccccc4F)c(C)c3cc2c1C` was tested, and the survival was 94%.
For `COC(=O)CSc1nnc(COc2cccc3ccccc23)o1`, the survival was 46% (active).
Work on `CCOC(=O)c1ccc(NC(=O)Cn2nc3c4ccccc4n(Cc4cccc(F)c4)cc-3c2=O)cc1` yielded a survival of 82%.
Compound `O=C(N/N=C/c1ccccc1)C(O)c1ccccc1` (stereo not given) has a survival of 95%.
Work on `COc1ccc(C2=C(Nc3ccc(C)c(C)c3)c3ccccc3C2=O)cc1` yielded a survival of 93%.
`C/C(Cc1nc2ccccc2[nH]1)=N/Nc1ccccc1` was tested, and the survival was 2% (active).
Compound `CCCCN(C)C(=O)Cn1cnc2sc(C)c(S(=O)(=O)N3CCN(c4ccccc4OC)CC3)c2c1=O` has a survival of 70%.
`O=C(c1cnc2cc(-c3ccccc3)nn2c1)c1cc([N+](=O)[O-])ccc1O` was tested, and the survival was 9% (active).
Work on `COc1ccc(CNC(=O)c2ccc3c(c2)nc2n3CCCCC2)cc1` yielded a survival of 89%.
Compound `CCSc1nc2c([nH]c3ccccc32)c(=O)n1-c1ccc(F)cc1` has a survival of 87%.
In the case of `Cc1cccc(N2CCN(C(=O)C3CCN(c4ncnc5c4nc4n5CCCCC4)CC3)CC2C)c1` (stereo not given), the survival was 6% (active).
With `CC1CCN(S(=O)(=O)c2ccc3c(c2)CCN3C(=O)Nc2ccc(Br)cc2F)CC1` the survival was 74%.
`Cc1ccc(CNC(=O)C2CCN(c3nc4ccccc4n(C)c3=O)CC2)cc1` gave a survival of 87%.
In the case of `CCc1ccc(NC(=O)CSc2nc(C)c(C(=O)Nc3ccc(Cl)cc3)c(-c3ccc(OC)cc3)c2C#N)cc1`, the survival was 92%.
`CCOc1ccc(CCNC(=O)c2ccc3c(c2)c(C)c(C)n3Cc2ccccc2)cc1OCC` gave a survival of 83%.
Work on `COc1cccc(NC(=O)c2cnc(SCC(=O)N3CCOCC3)n(C)c2=O)c1` yielded a survival of 120%.
Compound `Cn1nc(-c2ccc(OCC(=O)Nc3cccc(C(F)(F)F)c3)cc2)c2ccccc2c1=O` has a survival of 78%.
`CCOC(=O)c1noc2ncnc(N3CCN(c4cccc(Cl)c4)CC3)c12` was tested, and the survival was 83%.
`O=C(N/N=C/c1ccc(-c2ccc(Cl)c(C(=O)O)c2)o1)c1ccncc1` was tested, and the survival was 68%.
Compound `COc1ccc(Cn2ccnc2SCC(=O)Nc2nc3ccccc3s2)cc1` has a survival of 84%.
`Cn1c(=O)c(=O)n(C)c2cc(S(=O)(=O)CCC(=O)Nc3ccc(F)cc3)ccc21` showed a survival of 83%.
`COc1ccccc1NC(=O)N(Cc1nnc2n1CCCCC2)c1ccc(F)cc1` showed a survival of 91%.
`COc1cc(Cl)c(C)cc1NC(=O)c1sc2nc3n(c(=O)c2c1C)CCCCC3` showed a survival of 52%.
For `CCN(CC)S(=O)(=O)c1ccc(NC(=O)CCc2c(C)nc3cc(-c4ccc(Cl)cc4)nn3c2C)cc1`, the survival was 92%.
Compound `COc1ccc(-c2noc(CNC(=O)COc3cccc(C)c3C)n2)cc1` has a survival of 51%.
`Cc1c(-c2ccccc2)nc2ccccc2c1C(=O)O` gave a survival of 95%.
For `N#CC(C#N)=C1c2ccccc2-c2nc(C#N)c(C#N)nc21`, the survival was 4% (active).
With `COc1cc(OC)c(NC(=O)CN(C)S(=O)(=O)c2ccc3c(c2)CCCC(=O)N3)cc1Cl` the survival was 6% (active).
For `CCc1cccc(NC(=O)c2c(N3CCCC3=O)c3cc(C)ccc3n2C)c1`, the survival was 74%.
`CCOc1ccc(-c2cc(C(=O)OC)on2)cc1` was tested, and the survival was 55%.
`CC1CCC(NC(=O)c2ccc3c(c2)N(Cc2ccccc2F)C(=O)c2ccccc2S3(=O)=O)CC1` (stereo not given) gave a survival of 74%.
With `COc1cccc(Nc2nnc(-c3cc4ccc(O)cc4oc3=O)s2)c1` the survival was 85%.
`Cc1ccc(Cn2cc(CCC(=O)NC3CCC(C)CC3)c3ccccc32)cc1` (stereo not given) was tested, and the survival was 74%.
Work on `CCN(CC)S(=O)(=O)c1ccc(OC)c(-n2cnnn2)c1` yielded a survival of 65%.
Work on `CCOC(=O)CSc1nc2sc3c(c2c(=O)n1-c1ccccc1)CCC(C(C)(C)C)C3` (stereo not given) yielded a survival of 58%.
`Cc1ccc(Cl)cc1NC(=O)C1CCCN(S(=O)(=O)c2c(C)noc2/C=C/N(C)C)C1` (stereo not given) showed a survival of 51%.
For `COc1cccc(Cn2c(=O)n(Cc3ccccc3)c(=O)c3c2c2cc(OC)ccc2n3C)c1`, the survival was 64%.
`CCOc1ccc(CCNC(=O)NCc2noc3ccc(C)cc23)cc1` was tested, and the survival was 74%.
With `CCSc1ncc(Cl)c(C(=O)Nc2nc3ccc(OC)cc3s2)n1` the survival was 83%.
`CSc1cccc(NC(=O)C2CCCN(S(=O)(=O)c3ccc4c(c3)CCCN4C(C)=O)C2)c1` (stereo not given) was tested, and the survival was 71%.
`CC(=O)Nc1cc(-c2ccccc2)nn1Cc1cccc(Cl)c1` was tested, and the survival was 57%.
`Cc1ccc(C(=O)Nc2cccc3cccnc23)cc1Cl` showed a survival of 72%.
For `COc1ccc(CSc2nc3ccncc3n2CC(=O)Nc2ccc(C)c(F)c2)cc1`, the survival was 85%.
With `CCc1ccc(S(=O)(=O)Nc2ccc3c(c2)sc(=O)n3C)cc1` the survival was 91%.
